Source: PubChem BioAssay (NCI)
Compounds without any hit were thinned out: in the full panel of roughly 83,000, 20% have a hit.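 48-hour exposure, single concentration, 96-well plates; percent growth endpoint where 0 means no net growth. Active: below 10.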 Active and inactive are the calls of the source.

Each compound was assayed on SK-MEL-28 melanoma (assay: NCI-60 one-dose screen, 48 h (100 = growth as untreated, 0 = no growth, -100 = all killed)). Conditions: 10 µM.

| SMILES | growth |
| --- | --- |
| Cc1c(-c2ccccc2)[nH]c2ccccc12 | 121% (inactive) |
| COc1ccc(C(C#N)=C2C=CC(=NO)C=C2)cc1 | 106% (inactive) |
| COc1ccc(N)c2c1C(=O)c1ccccc1C2=O | 128% (inactive) |
| CC[C@@]1(OC(=O)CN(C)C)C(=O)OCc2c1cc1n(c2=O)Cc2cc3c(N)cccc3nc2-1 | 16.5% (inactive) |
| N#CC(=C1C=CC(=NO)C=C1)c1ccccc1 | 76.3% (inactive) |
| Cc1cc(N=C2C=CC(=[N+](C)C)C=C2)c(N)cc1N | 103% (inactive) |
| COc1cc(N)ccc1Nc1c2ccccc2nc2ccccc12 | 107% (inactive) |
| O=C1C=CC(=O)N1c1ccc(N2C(=O)C=CC2=O)cc1 | 135% (inactive) |
| Cc1cc(Cl)ccc1NC(=O)/C(Cl)=C1/Sc2ccccc2NC1=O | 125% (inactive) |
| O=C(CNS(=O)(=O)Cc1ccccc1)NNc1ccccc1 | 94% (inactive) |
| Cc1cc(C)c(N2C(=O)CC(Sc3ccccc3N)C2=O)c(C)c1 (stereo not drawn) | 60.7% (inactive) |
| O=C1c2ccccc2CCC1(Br)Br | 56.5% (inactive) |
| O=C(NC(=S)Nc1ccccn1)c1ccccc1 | 152% (inactive) |
| ClCCn1c(CCl)nc2ccc(Cl)cc21 | 42.8% (inactive) |
| N#C/C(=C/N1C(=O)/C(=C/c2ccc([N+](=O)[O-])cc2)SC1=S)c1nc2ccccc2s1 | 105% (inactive) |
| CN(C)CCNc1cccc2sc3ccc(O)cc3c(=O)c12 | 69.2% (inactive) |
| NCc1c(O)ccc2ccccc12 | 105% (inactive) |
| CN(CC(=O)O)c1ccc(/C=C/c2ccnc3ccccc23)cc1 | 100% (inactive) |
